Measured values reported in ChEMBL document CHEMBL3433997, “St. Jude Leishmania screening dataset” (2016).

target: Glucose transporter (Leishmania mexicana) (UniProt O61059); test: ST_JUDE_LEISH: Cytotoxicity at 2uM final concentration against transgenic Leishmania Mexicana promastigotes LmGT2 that are glucose transport deficient and complemented with the L. Mexicana glucose transporter 2. Activity is measured by DNA content using SYBR green in vitro; type: functional

SMILES	inhibition
Cc1cc(N[C@@H](CC(C)C)C(=O)NC2CCCC2)nc(NCCc2ccc(F)cc2)n1	0.03%
Cc1cc(NCC(C)C)c2[nH]nc(-c3ccccc3)c2n1	1.69%
CCCCCCCN(CCCCCCC)CCNc1cc(C)nc2ccccc12	4.49%
CCOC(=O)N1CCN(CCCCNc2c3ccc(Cl)cc3nc3ccc(OC)cc23)CC1	7.38%
COc1ccc2ncc(F)c([C@@H](O)CN3CCC(NCc4cc5c(cn4)OCS5)CC3)c2c1	4.52%
CCC(=O)N1CCc2cc(Br)cc(S(=O)(=O)N3CC(C)CC(C)C3)c21 (stereo not given)	3.73%
Oc1ccc(CN2CCC(N3CCN(CCc4ccccc4)CC3)C(O)C2)cc1Cl (stereo not given)	2.61%
COC(=O)c1ccc2nc(-c3ccc(C(=O)NC4CCN(Cc5ccccc5)CC4)s3)[nH]c2c1	8.06%
COc1ccc(N2CCN(CCCCNC(=O)c3ccc(NC(=O)c4cc(C(F)(F)F)cc(C(F)(F)F)c4)cc3)CC2)cc1OC	2.71%
CCN1CCC(N(Cc2ccc(-c3ccc(C(F)(F)F)cc3)cc2)C(=O)Cn2c(CCc3cccc(F)c3F)nc(=O)c3ccccc32)CC1	3.43%
CS(=O)(=O)Cc1ccc(Nc2nccc(NC3CCN(c4nccc(C(F)(F)F)n4)CC3)n2)cc1	-2.6%
Cc1nc(-c2ccncc2)sc1C(=O)Nc1ccc(Cl)cc1C(=O)Nc1ccc(Cl)cc1	2.19%
CC(CN1CCN(C)CC1)C(=O)Nc1ccc(-c2ccc(-c3nc4ccccc4[nH]3)cc2)cc1 (stereo not given)	1.16%
O=C(Nc1cccc(-c2cccc(-c3nc4ccccc4[nH]3)c2)c1)c1cccnc1	0.76%
CCOc1ccc2c(=NN=Cc3ccccn3)cc(C)[nH]c2c1	6.78%
c1ccc2oc(-c3cc4ccncc4cc3OC3CCNCC3)cc2c1	-3.28%
CCCn1c(O)nnc1SCC(=O)Nc1cc(C(F)(F)F)ccc1Cl	6.33%
CC(C)c1sc(N2CCN(C)CC2)nc1C(=O)NCCc1ccc(Br)cc1	2.14%
CCCCCCCN(Cc1ccc(OC(C)(C)C(=O)OCC)cc1)C(=O)Nc1ccccc1OCC	-2.13%
CC(=O)Nc1ccc([N+](=O)[O-])c2c(Br)cccc12	10.4%

SMILES	inhibition
CCn1ncc(Cl)c1CN(C)S(=O)(=O)c1ccc(Br)cc1	-2.26%
O=C(Nc1ccc(C(=O)Oc2ccc(-c3ccccc3)cc2)cc1)N[C@@H](Cc1ccc(O)cc1)C(=O)NC1CCN(Cc2ccc(O)cc2)C1 (stereo not given in full)	4.33%
CCOC(=O)C1=C(C)N=c2sc(=Cc3ccccc3O)c(=O)n2C1c1ccc(OC)c2ccccc12 (stereo not given)	-1.57%
O=C(Nc1ccccc1Cc1ccccc1)c1ccccc1C(F)(F)F	2.61%
COC(=O)c1ccc(Nc2nccc(Nc3ccc(Oc4ccccc4)cc3)n2)cc1	2.57%
Fc1ccccc1COc1ccc(Nc2ncnc3ccc(-c4nnc(C(F)(F)F)o4)cc23)cc1Cl	2.13%
Cc1cc(-c2cccc(CNCCc3ccc(Cl)cc3)c2)cnc1N	7.77%
Clc1ccc(-c2ccc(CNCCCN3CCCC3)cc2)cc1	3.65%
CC12CCC(=O)N1C(C(=O)Nc1cccc(C(=O)Nc3cccc(C(F)(F)F)c3)c1)CS2 (stereo not given)	6.41%
NC1=NC(Cc2ccccc2)(c2ccncc2)C(=O)N1CCCc1ccccc1 (stereo not given)	2.03%
O=C(Nc1cccc(CN2CCCN(Cc3ccc4c(c3)OCO4)CC2)c1)c1cc2ccccc2s1	-3.63%
CC(C)c1ccc(CN2CCC(NC(=O)c3ccc(-c4cccc(Cl)c4)s3)CC2)cc1	7.5%
Clc1ccc2c(NN=Cc3ccccc3)ccnc2c1	7.07%
CC(CN1CCN(CC(c2ccc(F)cc2)N2CCN(C)CC2)CC1)C(=O)c1ccc(O)cc1 (stereo not given)	2.04%
O=C(/C=C/c1ccc(Cl)c(Cl)c1)NCCCCCN1CCC(C(=O)Nc2ccc(F)c(Cl)c2)CC1	1.53%
Cc1cc(F)ccc1[C@H]1CNCCN1C(=O)N(C)[C@@H](C)c1cc(C(F)(F)F)cc(C(F)(F)F)c1	-2.72%
NS(=O)(=O)c1cncc(-c2ccc3nccc(-c4cn[nH]c4)c3n2)c1	6.63%
C=CCNc1cc(-c2ccccn2)nc(-c2ccccn2)n1	6.05%
c1cc(CN2CCc3ccccc3CC2)cc(-c2c[nH]c3nc(NC4CCCC4)ncc23)c1	0.91%
CC(C)N1CCCN(C(=O)C2CCN(c3ccc(C(=O)N4CCCC4)cn3)CC2)CC1	4.51%
